The source made the active and inactive calls. The calls were made as follows: active = hit-call score of the fitted dose curve at least 0.9, where 1 is the maximum; inactive = score below 0.9.
Legend:
Conditions in all cases: mRNA level, 48 h; actives raise or lower the signal
[1] = read-out: Cytochrome P450 7A1 (Homo sapiens) (UniProt P22680); assay: LTEA_HepaRG_CYP7A1: Life Technologies and Expression Analysis (LTEA) Assay for Cytochrome P450 7A1 (CYP7A1) using HepaRG (AID 2283496)
How it was run: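 HepaRG cells plated 48 h, then switched to serum-free induction medium and exposed in duplicate for 48 h to 8-point half-log series from 100 uM in 0.5% DMSO. CYP7A1 mRNA by qRT-PCR (TaqMan), normalized to ACTB/GAPDH/POLR2A; bidirectional fit versus DMSO.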

[2] = read-out: Glutamate-cysteine ligase catalytic (GCLC), GCLC (gene 2729); assay: LTEA_HepaRG_GCLC: Life Technologies and Expression Analysis (LTEA) Assay for Glutamate-cysteine ligase catalytic (GCLC) using HepaRG (AID 2283498)
How it was run: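 Differentiated human HepaRG cells, plated 48 h then switched to serum-free induction medium, were exposed in duplicate for 48 h to 8 half-log concentrations topping at 100 uM in 0.5% DMSO. GCLC mRNA was quantified by qRT-PCR against ACTB, GAPDH and POLR2A.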

[3] = read-out: growth arrest and DNA damage 45 (GADD45G), GADD45G (gene 10912); assay: LTEA_HepaRG_GADD45G: Life Technologies and Expression Analysis (LTEA) Assay for growth arrest and DNA damage 45 (GADD45G) using HepaRG (AID 2283499)
How it was run: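 HepaRG, 48 h exposure, top 100 uM, half-log 8-point series, 0.5% DMSO vehicle, duplicates. Readout: GADD45G transcript by qRT-PCR (Fluidigm array), housekeeping-normalised (ACTB/GAPDH/POLR2A). Bidirectional curve fit vs DMSO baseline.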

[4] = read-out: Glutamate-cysteine ligase regulatory (GCLM), GCLM (gene 2730); assay: LTEA_HepaRG_GCLM: Life Technologies and Expression Analysis (LTEA) Assay for Glutamate-cysteine ligase regulatory (GCLM) using HepaRG (AID 2283500)
How it was run: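 Cells were plated, cultured 48 h, switched to serum-free induction medium, then dosed in duplicate for 48 h at eight half-log concentrations up to 100 uM. RNA was then profiled by qRT-PCR; gain or loss versus DMSO was fitted.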

[5] = read-out: Glutathione S-transferase M3 (GSTM3), GSTM3 (gene 2947); assay: LTEA_HepaRG_GSTM3: Life Technologies and Expression Analysis (LTEA) Assay for Glutathione S-transferase M3 (GSTM3) using HepaRG (AID 2283501)
How it was run: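 qRT-PCR read-out of GSTM3 transcript, normalized to three housekeeping genes, from human HepaRG cells after 48 h chemical exposure. Eight-point half-log series, top 100 uM, 0.5% DMSO vehicle; gain or loss fitted relative to DMSO baseline.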

[6] = read-out: Heat shock 70 kDa protein 1 (HSPA1A), gene 3303; assay: LTEA_HepaRG_HSPA1A: Life Technologies and Expression Analysis (LTEA) Assay for Heat shock 70 kDa protein 1 (HSPA1A) using HepaRG (AID 2283502)
How it was run: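 Readout is HSPA1A transcript level by microfluidic qRT-PCR, normalized to three housekeeping genes and analysed for gain or loss of signal relative to 0.5% DMSO. Human HepaRG cultures received test chemicals for 48 h at up to 100 uM.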

[7] = read-out: Hypoxia-inducible factor 1-alpha (Homo sapiens) (UniProt Q16665); assay: LTEA_HepaRG_HIF1A: Life Technologies and Expression Analysis (LTEA) Assay for Hypoxia-inducible factor 1 (HIF1A) Trancription factor using HepaRG (AID 2283503)
How it was run: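 Differentiated HepaRG cells in serum-free induction medium exposed 48 h, in duplicate, to 8-point half-log series from 100 uM in 0.5% DMSO. HIF1A mRNA measured by TaqMan qRT-PCR, normalized to ACTB/GAPDH/POLR2A, fitted bidirectionally versus DMSO.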

HGF (gene 3082) = assay: LTEA_HepaRG_HGF: Life Technologies and Expression Analysis (LTEA) Assay for Hepatocyte Growth Facto (HGF) using HepaRG (AID 2283505)
How it was run: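 HepaRG, 48 h dosing, 8-pt half-log series from 100 uM in 0.5% DMSO, duplicates. Readout: TaqMan qRT-PCR of HGF mRNA, housekeeping-normalized; bidirectional curve fit vs DMSO baseline.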

[8] = read-out: Insulin Like Growth Factor 1 (IGF1), IGF1 (gene 3479); assay: LTEA_HepaRG_IGF1: Life Technologies and Expression Analysis (LTEA) Assay for Insulin Like Growth Factor 1 (IGF1) using HepaRG (AID 2283506)
How it was run: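 HepaRG, plated 48 h, then switched to serum-free induction media; test chemical 8-pt half-log from 100 uM (0.5% DMSO), duplicate, 48 h. Lysis in RLT, TaqMan qRT-PCR, norm. ACTB/GAPDH/POLR2A. Bidirectional fit vs DMSO.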

[9] = read-out: Intercellular Adhesion Molecule 1 (ICAM1), ICAM1 (gene 3383); assay: LTEA_HepaRG_ICAM1: Life Technologies and Expression Analysis (LTEA) Assay for Intercellular Adhesion Molecule 1 (ICAM1) using HepaRG (AID 2283507)
How it was run: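 HepaRG, 48 h exposure, 8-pt half-log series from 100 uM, 0.5% DMSO vehicle, duplicates. Readout: TaqMan qRT-PCR mRNA, housekeeping-normalized (ACTB/GAPDH/POLR2A). Bidirectional curve fit vs DMSO baseline.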

[10] = read-out: Insulin-like growth factor-binding protein 1 (IGFBP1), IGFBP1 (gene 3484); assay: LTEA_HepaRG_IGFBP1: Life Technologies and Expression Analysis (LTEA) Assay for Insulin-like growth factor-binding protein 1 (IGFBP1) using HepaRG (AID 2283508)
How it was run: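 qRT-PCR mRNA read-out (TaqMan, Fluidigm array), normalised to three housekeeping genes; HepaRG cells, 48 h exposure, 8-pt half-log series from 100 uM, 0.5% DMSO vehicle; bidirectional curve fit vs DMSO baseline.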

[11] = read-out: Interleukin 6 (IL6), IL6 (gene 3569); assay: LTEA_HepaRG_IL6: Life Technologies and Expression Analysis (LTEA) Assay for Interleukin 6 (IL6) using HepaRG (AID 2283509)
How it was run: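 Differentiated human HepaRG cells, plated 48 h then switched to serum-free induction medium, were exposed in duplicate for 48 h to eight half-log concentrations up to 100 uM in 0.5% DMSO. IL6 mRNA measured by qRT-PCR, normalized to ACTB/GAPDH/POLR2A.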

[12] = read-out: Interleukin 6 Receptor (IL6R), IL6R (gene 3570); assay: LTEA_HepaRG_IL6R: Life Technologies and Expression Analysis (LTEA) Assay for Interleukin 6 Receptor (IL6R) using HepaRG (AID 2283510)
How it was run: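 Readout is IL6R transcript level by TaqMan qRT-PCR, normalized to three housekeeping genes and fitted bidirectionally against 0.5% DMSO controls. Human HepaRG cells received chemicals for 48 h in serum-free induction medium, highest concentration 100 uM.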

[13] = read-out: Potassium channel subfamily K member 1 (KCNK1), KCNK1 (gene 3775); assay: LTEA_HepaRG_KCNK1: Life Technologies and Expression Analysis (LTEA) Assay for Potassium channel subfamily K member 1 (KCNK1) using HepaRG (AID 2283511)
How it was run: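 Differentiated human HepaRG cells in serum-free induction medium were exposed in duplicate for 48 h to 8 half-log concentrations up to 100 uM in 0.5% DMSO. KCNK1 mRNA was measured by TaqMan qRT-PCR, normalized to ACTB, GAPDH and POLR2A, and fitted bidirectionally versus DMSO.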

[14] = read-out: Keratin 19 (KRT19), KRT19 (gene 3880); assay: LTEA_HepaRG_KRT19: Life Technologies and Expression Analysis (LTEA) Assay for Keratin 19 (KRT19) using HepaRG (AID 2283512)
How it was run: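 HepaRG, 48 h chemical exposure, 8-pt half-log CRC from 100 uM, 0.5% DMSO vehicle, duplicates. Readout: TaqMan qRT-PCR of KRT19 mRNA, housekeeping-normalized (ACTB/GAPDH/POLR2A). Bidirectional fit vs DMSO baseline.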

[15] = read-out: JUN Transcription Factor, JUN (gene 3725); assay: LTEA_HepaRG_JUN: Life Technologies and Expression Analysis (LTEA) Assay for JUN Transcription Factor using HepaRG (AID 2283513)
How it was run: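 Cells plated 48 h, medium switched to serum-free induction medium, then dosed 48 h (100 uM top, half-log dilutions, 0.5% DMSO). RNA isolated; JUN measured by qRT-PCR against three housekeeping genes; gain or loss fitted relative to DMSO.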

[16] = read-out: Lipoprotein lipase (LPL), LPL (gene 4023); assay: LTEA_HepaRG_LPL: Life Technologies and Expression Analysis (LTEA) Assay for Lipoprotein lipase (LPL) using HepaRG (AID 2283515)
How it was run: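 Differentiated human HepaRG cells in serum-free induction medium were exposed in duplicate for 48 h to eight half-log concentrations (top 100 uM) in 0.5% DMSO. LPL mRNA was quantified by TaqMan qRT-PCR, normalized to ACTB, GAPDH and POLR2A.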

[17] = read-out: 3-Hydroxy-3-Methylglutaryl-CoA Synthase 2 (HMGCS2), HMGCS2 (gene 3158); assay: LTEA_HepaRG_HMGCS2: Life Technologies and Expression Analysis (LTEA) Assay for 3-Hydroxy-3-Methylglutaryl-CoA Synthase 2 (HMGCS2) using HepaRG (AID 2283504)
How it was run: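 qRT-PCR read-out of HMGCS2 transcript, normalised to three housekeeping genes, in HepaRG cells after 48 h chemical exposure. Eight-point curves from 100 uM, half-log dilutions, 0.5% DMSO vehicle; gain or loss fitted relative to DMSO baseline.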

[18] = read-out: Glutathione S-Transferase (GSTA2), GSTA2 (gene 2939); assay: LTEA_HepaRG_GSTA2: Life Technologies and Expression Analysis (LTEA) Assay for Glutathione S-Transferase (GSTA2) using HepaRG (AID 2283497)
How it was run: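 Human HepaRG cells, plated 48 h, then exposed in serum-free induction medium for 48 h to eight half-log concentrations up to 100 uM in 0.5% DMSO, duplicate. GSTA2 mRNA by qRT-PCR, normalized to ACTB/GAPDH/POLR2A; bidirectional fit versus DMSO.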

[19] = read-out: Lipase C (LIPC), LIPC (gene 3990); assay: LTEA_HepaRG_LIPC: Life Technologies and Expression Analysis (LTEA) Assay for Lipase C (LIPC) using HepaRG (AID 2283514)
How it was run: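 Differentiated human HepaRG cells in serum-free induction medium were exposed in duplicate for 48 h to eight concentrations (top 100 uM, half-log steps, 0.5% DMSO). LIPC mRNA was quantified by TaqMan qRT-PCR, normalized to ACTB, GAPDH and POLR2A, with bidirectional fitting versus DMSO.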

Measured: AC50

Chain of Hypoxia-inducible factor 1-alpha (Homo sapiens) (Q16665 whole entry, looked up): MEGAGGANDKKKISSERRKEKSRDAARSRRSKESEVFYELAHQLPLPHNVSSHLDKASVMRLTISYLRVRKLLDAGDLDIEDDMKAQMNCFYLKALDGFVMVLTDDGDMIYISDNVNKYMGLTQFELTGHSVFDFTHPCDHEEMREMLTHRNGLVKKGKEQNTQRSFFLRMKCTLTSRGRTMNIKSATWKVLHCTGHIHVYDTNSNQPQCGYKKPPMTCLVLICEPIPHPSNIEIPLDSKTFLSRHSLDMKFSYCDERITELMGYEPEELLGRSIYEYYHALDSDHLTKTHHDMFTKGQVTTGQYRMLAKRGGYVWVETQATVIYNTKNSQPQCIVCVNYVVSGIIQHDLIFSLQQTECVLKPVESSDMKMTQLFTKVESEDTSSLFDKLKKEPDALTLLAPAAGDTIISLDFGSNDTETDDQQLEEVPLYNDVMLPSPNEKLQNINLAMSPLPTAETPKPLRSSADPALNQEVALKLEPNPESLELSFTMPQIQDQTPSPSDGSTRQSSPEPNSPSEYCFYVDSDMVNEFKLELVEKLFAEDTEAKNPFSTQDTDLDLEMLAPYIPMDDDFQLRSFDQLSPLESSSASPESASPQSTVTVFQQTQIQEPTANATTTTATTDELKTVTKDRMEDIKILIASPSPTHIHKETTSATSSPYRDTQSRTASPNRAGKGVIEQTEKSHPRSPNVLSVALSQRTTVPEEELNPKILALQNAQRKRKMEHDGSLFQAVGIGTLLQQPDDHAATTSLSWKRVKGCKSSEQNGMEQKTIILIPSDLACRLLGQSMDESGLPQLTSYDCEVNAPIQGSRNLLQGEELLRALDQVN

Cc1cc(-c2ccc(N)c(C)c2)ccc1N
active: [1] 9.92 µM | [3] 26 µM | [14] 30.8 µM | [16] 50 µM
not listed: [17] | [18] | [19]
inactive: all other assays above

CC(C)C(=O)OCC(C)(C)C(OC(=O)C(C)C)C(C)C (centres undefined)
not listed: [8] | [18] | [19]
inactive: all other assays above

CC(c1ccc(O)cc1)(c1ccc(O)cc1)c1ccc(O)cc1
inactive: [4] | [5] | [7] | [13] | [19]
active: [1] 67 µM | [18] 37.3 µM | [2] 73.4 µM | [3] 75.1 µM | HGF (gene 3082) 25.1 µM | [9] 33.4 µM | [10] 18.8 µM | [11] 80.8 µM | [12] 72.7 µM | [14] 50 µM | [15] 82.9 µM | [16] 68.6 µM

Clc1ccc(C(c2ccccc2Cl)C(Cl)(Cl)Cl)cc1 (centres undefined)
active: [1] 15.3 µM | [3] 90 µM | [17] 50 µM | [8] 31.3 µM | [14] 20.4 µM | [16] 89.7 µM
not listed: [6] | [19]
inactive: all other assays above

CCCN(CCC)N=O
not listed: [6] | [19]
inactive: all other assays above

C[C@]12CCC(=O)C=C1CC[C@@H]1[C@@H]2CC[C@]2(C)C(=O)CC[C@@H]12
active: [1] 4.69 µM | [11] 9.92 µM
not listed: [3] | [6] | [7] | [8] | [19]
inactive: all other assays above

C=CC(N)=O
not listed: [6] | [8] | [19]
inactive: all other assays above
